Assay results as given in PubChem BioAssay (EPA / NIEHS).
Active and inactive are the calls of the source. How the source made its calls: active means hit-call score of the fitted dose curve at least 0.9, where 1 is the maximum; inactive means score below 0.9.

How the values were obtained:
[1] = APR_HepG2_CellLoss_72hr: Apredica 72-hour HepG2 Assay for Cell Loss (AID 2282915); settings: high-content imaging
Outline: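 HepG2 cells were exposed for 72 hr to compounds at 0.39–200 uM (ten concentrations, duplicate) in 0.5% v/v final DMSO. Nuclei were stained with Hoechst 33342 after 3.7% formaldehyde fixation, imaged at 20x, and counted; fits bidirectional versus DMSO.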

[2] = APR_HepG2_P-H2AX_72hr: Apredica 72-hour HepG2 Assay for H2AX Phosphorylation (AID 2282916); settings: imaging, actives raise or lower the signal;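 further: phospho-histone H2A.x immunostain intensity per cell marking DNA damage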
Outline: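 Human hepatoma HepG2 cells are dosed across ten concentrations (0.39 to 200 uM, 0.5% v/v DMSO) and incubated 72 hr. Phospho-histone H2A.x is then detected by antibody staining alongside c-Jun and Hoechst, and quantified by automated fluorescence imaging.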

[3] = APR_HepG2_MitoMembPot_72hr: Apredica 72-hour HepG2 Assay for Mitochondrial Membrane Potential (AID 2282917); settings: imaging, actives raise or lower the signal
Outline: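 HepG2 cells exposed 72 h to compounds at 0.39–200 uM (0.5% v/v DMSO, duplicates); MitoTracker Red CMXRos 250 nM loaded 30 min before 3.7% formaldehyde fixation, imaged by HCS fluorescence. Bidirectional fit versus DMSO.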

[4] = APR_HepG2_MitoticArrest_72hr: Apredica 72-hour HepG2 Assay for Mitotic Arrest (AID 2282918); settings: high-content imaging, actives raise or lower the signal
Outline: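 High-content imaging of fixed human HepG2 cells after 72 h compound exposure (0.39–200 uM, duplicates, 0.5% DMSO); mitotic arrest scored from phospho-histone H3 and nuclear Hoechst staining relative to DMSO.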

[5] = APR_HepG2_MicrotubuleCSK_72hr: Apredica 72-hour HepG2 Assay for Microtubule CSK Stabilty (AID 2282919); settings: HepG2 microtubule cytoskeleton, high-content imaging, actives raise or lower the signal
Outline: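 Ten-point dosing (0.39–200 uM, 0.5% DMSO) of HepG2 for 72 hr, with taxol as the cytoskeletal positive control. The cells were formaldehyde-fixed and then stained with alpha-tubulin/Cy5 and Hoechst. Imaging at 20x used a −2 um Z offset for tubulin.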

[6] = APR_HepG2_P-H2AX_24hr: Apredica 24-hour HepG2 Assay for H2AX Phosphorylation (AID 2282920); settings: high-content imaging, actives raise or lower the signal
Outline: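 High-content imaging of phospho-histone H2A.x immunofluorescence, nuclei counterstained with Hoechst 33342, in fixed HepG2 cells. Compounds ran 0.39–200 uM in duplicate for 24 h, final DMSO 0.5%. Signal change fitted both directions against DMSO.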

[7] = APR_HepG2_StressKinase_72hr: Apredica 72-hour HepG2 Assay for Stress Kinase (AID 2282921); settings: HepG2 stress kinase (phospho-c-Jun) imaging, actives raise or lower the signal
Outline: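 After a 72 h compound treatment spanning 0.39 to 200 uM, formaldehyde-fixed cells are labelled for phosphorylated c-Jun and nuclei, imaged by automated fluorescence microscopy, and activity is fitted in both directions relative to DMSO controls.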

[8] = APR_HepG2_StressKinase_24hr: Apredica 24-hour HepG2 Assay for Stress Kinase (AID 2282922); settings: HepG2 stress kinase (phospho-c-Jun) imaging, actives raise or lower the signal
Outline: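 After 24 hr compound treatment (up to 200 uM, final DMSO 0.5% v/v), HepG2 cells are fixed and multiplex-labeled; phospho-c-Jun intensity is captured by high-content fluorescence imaging and analyzed relative to DMSO.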

[9] = APR_HepG2_p53Act_72hr: Apredica 72-hour HepG2 Assay for p53 Activation (AID 2282923); settings: high-content imaging, actives raise or lower the signal;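 further: average cellular p53 protein immunofluorescence intensity in HepG2 cells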
Outline: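 Imaging-based endpoint: after 72 hr compound exposure (up to 200 uM, 0.5% DMSO), fixed and permeabilized monolayers were labelled with anti-p53 antibody and imaged; signal change in either direction was fitted relative to DMSO controls.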

[10] = APR_HepG2_MitoMass_72hr: Apredica 72-hour HepG2 Assay for Mitochondrial Mass (AID 2282924); settings: high-content imaging, actives raise or lower the signal;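 further: MitoTracker Red CMXRos stain intensity per cell imaged as mitochondrial mass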
Outline: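 Steps: treat HepG2 72 hr (0.39–200 uM, duplicate wells); load MitoTracker Red CMXRos, 250 nM, 30 min; fix with 3.7% formaldehyde, permeabilise with 0.5% Triton X-100; capture images, nuclei via Hoechst 33342; fit bidirectionally against DMSO.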

[11] = APR_HepG2_NuclearSize_72hr: Apredica 72-hour HepG2 Assay for Nuclear Size (AID 2282925); settings: high-content imaging, actives raise or lower the signal
Outline: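 Compounds (0.39–200 uM, final DMSO 0.5%) were applied to HepG2 for 72 hr. Cells were then formaldehyde-fixed, permeabilized and labelled with Hoechst 33342. Nuclear diameter was quantified from six images per well.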

[12] = ATG_CRE_CIS: Attagene CIS-FACTORIAL HepG2 Assay for human cAMP Responsive Element (CRE) binding protein 3 (AID 2282926); settings: HepG2 CRE cis-reporter, Attagene multiplexed mRNA; actives raise or lower the signal
Outline: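 Endogenous transcription factor activity read via CRE-regulated reporter transcripts in transfected HepG2 cells. After 24 h exposure, RNA was reverse-transcribed, amplified, fluorescently labelled and sized by capillary electrophoresis; gain or loss fitted against DMSO.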

[13] = biological target: CCAAT/enhancer-binding protein beta (Homo sapiens) (UniProt P17676); assay: ATG_C_EBP_CIS: Attagene CIS-FACTORIAL HepG2 Assay for human CCAAT/Enhancer Binding Protein (C/EBP) beta (AID 2282927); settings: HepG2 Attagene cis-factorial transcription factor reporter; actives raise or lower the signal
Outline: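 Following a 24 h incubation with test chemical, transfected HepG2 cells yielded RNA whose reporter transcripts were quantified by RT-PCR and fluorescent capillary electrophoresis, with DMSO serving as baseline for bidirectional fitting.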

[14] = ATG_CMV_CIS: Attagene CIS-FACTORIAL HepG2 Assay for human CMV (Internal Marker) (AID 2282928); settings: HepG2 CMV promoter reporter, transcription factor profiling; actives raise or lower the signal;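 further: endpoint acts as a background internal control marker rather than a target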
Outline: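 Reporter transcripts from transfected HepG2 cells are isolated after 24 h of chemical dosing, reverse-transcribed and amplified. Fragments labeled with 6-FAM are cut with HpaI and quantified by capillary electrophoresis; DMSO defines baseline.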

[15] = ATG_DR4_LXR_CIS: Attagene CIS-FACTORIAL HepG2 Assay for human Liver X Receptor (LXR), DR4 submotif (AID 2282929); settings: HepG2 Attagene DR4 cis-reporter, mRNA transcription; actives raise or lower the signal
Outline: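 Fluorescence intensity of labelled reporter cDNA fragments, separated by capillary electrophoresis, gives the signal. HepG2 cells bearing cis-regulated reporter constructs were treated 24 h; activity fitted bidirectionally relative to DMSO negative control.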

[16] = biological target: Aryl hydrocarbon receptor (Homo sapiens) (UniProt P35869); assay: ATG_Ahr_CIS: Attagene CIS-FACTORIAL HepG2 Assay for human Aryl Hydrocarbon Receptor (Ahr) (AID 2282930); settings: HepG2 AhR cis-factorial reporter transcription; actives raise or lower the signal
Outline: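 Values derive from bidirectional fitting against DMSO negative control. Underlying signal: cis-element reporter mRNA in transiently transfected HepG2, harvested 24 h post-dose and measured by RT-PCR plus capillary electrophoresis.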

[17] = ATG_AP_1_CIS: Attagene CIS-FACTORIAL HepG2 Assay for human Activator Protein 1 (AP-1) (AID 2282931); settings: HepG2 Attagene cis-factorial AP-1 reporter mRNA; actives raise or lower the signal
Outline: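 Multiplexed HepG2 reporter assay, 24 h dosing. mRNA induction detected by RT-PCR plus capillary electrophoresis. Activity fitted in both directions against DMSO.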

[18] = ATG_AP_2_CIS: Attagene CIS-FACTORIAL HepG2 Assay for human Activator Protein 2 (AP-2) (AID 2282932); settings: HepG2 AP-2 cis-reporter, Attagene transcription factor profiling; actives raise or lower the signal
Outline: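 Cells (HepG2) transfected with promoter-driven reporter constructs, treated 24 h. Total RNA reverse-transcribed, reporter cDNA PCR-amplified, FAM-labelled by primer extension, digested, resolved by capillary electrophoresis. Activity fitted both directions versus DMSO.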

[19] = ATG_BRE_CIS: Attagene CIS-FACTORIAL HepG2 Assay for human Bone Morphogenetic Protein (BMP) Response Element (BRE) (AID 2282933); settings: HepG2 BMP response element reporter, Attagene transcription factor profiling; actives raise or lower the signal
Outline: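 After a 24 h chemical treatment, transiently transfected HepG2 cells were lysed for RNA; reporter transcripts were quantified by fluorescent RT-PCR and capillary electrophoresis, normalised to DMSO.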

Measured: AC50

Chain of CCAAT/enhancer-binding protein beta (Homo sapiens) (P17676 whole entry, looked up): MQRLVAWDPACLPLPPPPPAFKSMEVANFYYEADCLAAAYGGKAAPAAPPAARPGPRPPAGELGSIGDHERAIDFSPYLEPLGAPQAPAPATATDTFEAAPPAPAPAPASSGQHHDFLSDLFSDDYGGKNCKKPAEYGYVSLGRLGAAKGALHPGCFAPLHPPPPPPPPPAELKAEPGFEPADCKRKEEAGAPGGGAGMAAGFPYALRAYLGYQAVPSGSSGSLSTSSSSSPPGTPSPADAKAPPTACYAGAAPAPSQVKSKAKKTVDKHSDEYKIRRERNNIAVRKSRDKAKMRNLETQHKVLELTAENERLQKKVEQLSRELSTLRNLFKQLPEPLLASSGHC
Chain of Aryl hydrocarbon receptor (Homo sapiens) (P35869 whole entry, looked up): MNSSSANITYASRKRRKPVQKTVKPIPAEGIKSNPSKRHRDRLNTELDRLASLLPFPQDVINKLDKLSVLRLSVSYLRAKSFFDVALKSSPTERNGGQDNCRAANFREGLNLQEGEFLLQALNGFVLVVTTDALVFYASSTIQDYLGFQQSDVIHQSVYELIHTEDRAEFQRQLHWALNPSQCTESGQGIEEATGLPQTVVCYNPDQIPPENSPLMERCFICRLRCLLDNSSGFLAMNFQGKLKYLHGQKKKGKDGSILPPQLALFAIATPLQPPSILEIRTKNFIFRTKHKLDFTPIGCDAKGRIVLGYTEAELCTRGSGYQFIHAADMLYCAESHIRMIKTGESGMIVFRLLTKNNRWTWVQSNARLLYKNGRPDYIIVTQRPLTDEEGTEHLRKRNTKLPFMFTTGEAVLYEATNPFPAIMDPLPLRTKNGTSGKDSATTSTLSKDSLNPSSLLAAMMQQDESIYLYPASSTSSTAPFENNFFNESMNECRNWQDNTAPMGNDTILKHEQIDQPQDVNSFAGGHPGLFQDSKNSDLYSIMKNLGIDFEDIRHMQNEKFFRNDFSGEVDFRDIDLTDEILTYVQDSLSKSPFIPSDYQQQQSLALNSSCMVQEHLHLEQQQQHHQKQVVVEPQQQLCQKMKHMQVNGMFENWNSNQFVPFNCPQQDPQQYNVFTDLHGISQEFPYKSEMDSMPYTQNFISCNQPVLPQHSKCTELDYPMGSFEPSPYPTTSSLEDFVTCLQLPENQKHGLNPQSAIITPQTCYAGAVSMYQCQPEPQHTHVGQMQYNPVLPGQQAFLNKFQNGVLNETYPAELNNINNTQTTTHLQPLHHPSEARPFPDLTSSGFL

CC(C)N1C(=O)N(c2ccccc2)CSC1=NC(C)(C)C
inactive: [2] | [3] | [4] | [7] | [8] | [9] | [10] | [11] | [12] | [13] | [14] | [15] | [16] | [17] | [18] | [19]
active: [1] 42.5 µM | [5] 32.6 µM | [6] 111 µM

COC(=O)NC(=S)Nc1ccccc1NC(=S)NC(=O)OC
inactive: [2] | [3] | [4] | [5] | [6] | [7] | [8] | [9] | [11] | [14] | [15] | [17] | [18]
active: [1] 26.1 µM | [10] 41.6 µM | [12] 29 µM | [13] 28.7 µM | [16] 73.9 µM | [19] 26.3 µM

Nc1c(Cl)c(Cl)nc(C(=O)O)c1Cl
inactive: [1] | [2] | [3] | [4] | [5] | [6] | [7] | [8] | [9] | [10] | [11] | [12] | [13] | [14] | [15] | [17] | [18] | [19]
active: [16] 31.3 µM

O=C(Nc1ccccc1-c1ccc(Cl)cc1)c1cccnc1Cl
active: [13] 10.3 µM
inactive: [1] | [2] | [3] | [4] | [5] | [7] | [8] | [9] | [10] | [11] | [12] | [14] | [15] | [16] | [17] | [18] | [19]

CCOC(=O)C(C)OC(=O)c1cc(Oc2ccc(C(F)(F)F)cc2Cl)ccc1[N+](=O)[O-] (stereo not drawn)
inactive: [2] | [4] | [5] | [6] | [7] | [8] | [9] | [10] | [11] | [12] | [13] | [14] | [15] | [17] | [18]
active: [1] 41 µM | [3] 19.8 µM | [16] 14.7 µM | [19] 17.8 µM

CC1(C)C(C=C(Cl)Cl)C1C(=O)OC(C#N)c1cccc(Oc2ccccc2)c1 (stereo not drawn)
inactive: [1] | [2] | [3] | [4] | [5] | [6] | [7] | [8] | [9] | [10] | [11] | [12] | [13] | [14] | [16] | [17] | [18] | [19]
active: [15] 30.3 µM
